Screening results as filed in PubChem.
Giardia FBPA inh-1: Giardia lamblia aldolase inhibition; A8B2U2; purified Giardia FBPA; Potency, µM (titrated, usually from 59.6 µM), inactives show at the top dose activity, negative = inhibition, usual class: inhibitors; 290,000 compounds, 0.71% hits; further: nearly all actives have a fitted effect of over 55% in size
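Giardia FBPA (40 nM reagent) was preincubated 10 min at RT with compound (up to 57.5 uM final), then substrate plus GAPDH/TPI/NAD/arsenate coupling system with diaphorase/resazurin was added; resorufin fluorescence (525/598 nm) was read after 20 min.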
RE007 growth inh: less growth of the S. pombe RE007 Vpr strain; S. pombe RE007 Vpr strain, BacTiter-Glo ATP luminescence, 24 h; Potency, µM (highest dose often 92.2 µM), without a hit: top-dose activity change, negative = less growth, most hits filed as inhibitors; 360,000 compounds, 0.21% hits; active means well fitted falling curve with a large enough effect; inconclusive means small, poorly fitted or top-dose-only effect; inactive means no such curve, though single readings can be large or run the other way; further: nearly all actives have a fitted effect of over 50% in size
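Fission yeast strain RE007, carrying one chromosomally integrated HIV-1 vpr copy, was seeded at OD 0.01 in PMG+AL medium with 23 nL pinned compound. After 24 h at 30 °C and 99% humidity, viability was read by BacTiter-Glo luminescence.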
LmPK inhibitor: inhibitors of Leishmania mexicana pyruvate kinase; Q27686; purified LmPK, Kinase-Glo ATP luminescence, 1 h; Potency, µM (series often up to 57.5 µM), inactives show at the highest dose activity change, negative = inhibition, actives largely listed as inhibitors; 290,000 compounds, 0.37% hits; AID 1721
Target sequence (Q27686 whole entry, looked up): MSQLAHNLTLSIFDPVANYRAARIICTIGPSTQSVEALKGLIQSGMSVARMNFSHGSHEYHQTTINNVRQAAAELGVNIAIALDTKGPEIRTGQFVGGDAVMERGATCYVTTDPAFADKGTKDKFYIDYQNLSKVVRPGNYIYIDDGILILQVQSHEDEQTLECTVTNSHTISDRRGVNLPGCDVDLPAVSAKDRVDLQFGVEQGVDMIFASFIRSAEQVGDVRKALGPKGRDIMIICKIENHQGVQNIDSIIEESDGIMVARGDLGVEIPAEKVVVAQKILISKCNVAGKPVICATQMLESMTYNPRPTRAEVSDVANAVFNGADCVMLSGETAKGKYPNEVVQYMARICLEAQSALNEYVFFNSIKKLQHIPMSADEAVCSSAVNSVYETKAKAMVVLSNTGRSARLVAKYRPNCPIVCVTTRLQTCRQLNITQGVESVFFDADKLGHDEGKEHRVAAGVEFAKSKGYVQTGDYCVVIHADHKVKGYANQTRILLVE
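Screened at intermediate enzyme activity to detect both inhibitors and activators: LmPK at 0.1 nM, with a 0.5 nM enzyme column as activation reference. PEP 0.5 mM, ADP 0.1 mM; ATP detected by luminescence after 1 h.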
TbPYK inhibitor: inhibitors of Trypanosoma brucei pyruvate kinase; Q57TT1; TbPYK enzyme, Kinase-Glo Plus ATP luminescence, 45 min; Potency, µM (titrated, usually from 76.8 µM), for the others: at the highest dose activity, negative = inhibition, most hits filed as inhibitors; 410,000 compounds, 0.12% hits; further: nearly all actives have a fitted effect of over 50% in size
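Screened from lowest to highest concentration, compounds were pinned into TbPYK/substrate mixtures, and ADP (130 uM final) was added. Plates sat at room temperature for 45 min prior to Kinase-Glo Plus detection by luminescence.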
Giardia growth: inhibitors of Giardia lamblia growth; Giardia lamblia trophozoite growth inhibition; shares compounds with Giardia FBPA inh-1; Potency, µM (top dose mostly 57.5 µM), without a hit: top-dose activity change, negative = inhibition, actives largely listed as inhibitors; 1,500 compounds, 5% hits;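 further: trophozoites exposed to compound for 48 h at 37 °C; nearly all actives have a fitted effect of over 70% in size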
Mammalian tox: counter-screen for Giardia aldolase inhibitors: mammalian cell toxicity. shares compounds with Giardia FBPA inh-1. mammalian cell viability counter-screen, qHTS. Potency, µM (top dose mostly 57.5 µM), inactives show at the top dose viability change, negative = toxicity, usual class: inhibitors. 1,500 compounds, 4% hits;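 further: Chinese hamster ovary cells used as mammalian cytotoxicity surrogate; viability measured as cellular ATP by luminescence; compound exposure lasted 48 h before reading; nearly all actives have a fitted effect of over 60% in size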
Giardia FBPA inh-2: confirmation of Giardia fructose-bisphosphate aldolase inhibitors. shares compounds with Giardia FBPA inh-1. purified Giardia aldolase enzyme activity, qHTS. Potency, µM (doses to about 57.5 µM), without a hit: top-dose activity change, negative = inhibition, most hits filed as inhibitors. 1,500 compounds, 5% hits. AID 2787; further: nearly all actives have a fitted effect of over 45% in size
Rabbit FBPA inh: blocks rabbit muscle aldolase in Giardia aldolase selectivity test | shares compounds with Giardia FBPA inh-1 | Rabbit muscle FBPA enzyme inhibition, selectivity counter-screen | Potency, µM (series often up to 57.5 µM), for the others: top-dose activity, negative = inhibition, most hits filed as inhibitors | 1,500 compounds, 4% hits | AID 2794; further: nearly all actives have a fitted effect of over 60% in size
GAPDH counter: counter-screen for Giardia aldolase inhibitors: GAPDH coupling enzyme. shares compounds with Giardia FBPA inh-1. GAPDH coupling enzyme counterscreen, biochemical, qHTS. Potency, µM (top dose mostly 57.5 µM), for the others: top-dose activity change, negative = inhibition, actives largely listed as inhibitors. 1,500 compounds, 6% hits. AID 2795; further: nearly all actives have a fitted effect of over 55% in size
An asterisk follows results filed as active; [ ] = another dose, or the depositor's remark. Hits are enriched below; roughly 0.95% of the tested compounds scored in any of these assays. Unless noted, the call rests on the fitted dose curve; in most records, active means well fitted curve in the direction sought with a large enough effect; inconclusive means small, poorly fitted or top-dose-only effect, or another doubt; inactive means no such curve, though single readings can be large; an effect the other way counts as inactive or inconclusive. On the % scale 0 is the no-effect control and ±100 the full control effect; potency means the concentration at half of the fitted maximal effect.

Results for CCN(CC#CCC(O)(c1ccccc1)c1ccccc1)C(C)C ?
Giardia FBPA inh-1: -3.3%; RE007 growth inh: 2.6%; LmPK inhibitor: -4.3%; TbPYK inhibitor: -13.6%

Results for Cc1ccc(-c2nc3ccccc3[nH]2)cn1 ?
Giardia FBPA inh-1: inconclusive; RE007 growth inh: inconclusive; LmPK inhibitor: -28.6%; TbPYK inhibitor: -14.7%

Results for CC12C=C(/C=C/CCc3ccco3)C(C)(C1)[C@H](CCc1ccco1)CC2=O (stereo partly specified) ?
Giardia FBPA inh-1: 1.4%

How did CCn1c(SCC(=O)c2ccc(O)c(O)c2)nnc1-c1ccccc1OC do in these assays?
Giardia FBPA inh-1: 3.15µM*; RE007 growth inh: 2.5%; LmPK inhibitor: -0.2%; TbPYK inhibitor: -10.5%; Giardia growth: inconclusive; Mammalian tox: -0.8%; Giardia FBPA inh-2: -24.5%; Rabbit FBPA inh: -17.6%; GAPDH counter: 0.1%

What do the screens show for `O=C(NC1CCCCCCC1)c1ccc2c(c1)OCO2`?
Giardia FBPA inh-1: -12.9%; RE007 growth inh: -15.4%; LmPK inhibitor: inconclusive; TbPYK inhibitor: 2.8%

What do the screens show for `CO[C@H]1COC(=O)C/C=C\[C@H](C)[C@@H](OC)COC(=O)[C@H](C)COC(=O)C/C=C\[C@@H]1C`?
Giardia FBPA inh-1: 2.9%[12.9 µM]

Results for COc1cc(/C=C2\SC(c3ccc(C)cc3)=NC2=O)cc(OC)c1O ?
Giardia FBPA inh-1: 14.1µM*; RE007 growth inh: -11.0%; LmPK inhibitor: inconclusive; TbPYK inhibitor: inconclusive; Giardia growth: inconclusive; Mammalian tox: -6.6%; Giardia FBPA inh-2: 14.1µM*; Rabbit FBPA inh: inconclusive; GAPDH counter: inconclusive

How did CCN(CC)c1ccc(/C=N/n2c(-c3ccccc3Br)n[nH]c2=S)cc1 do in these assays?
Giardia FBPA inh-1: 4.0%; RE007 growth inh: 10.3%; LmPK inhibitor: -17.4%; TbPYK inhibitor: -13.5%

How did C=CCn1c(SCC(=O)c2ccc(O)c(O)c2)nnc1-c1ccccc1OC do in these assays?
Giardia FBPA inh-1: 3.15µM*; RE007 growth inh: -8.8%; LmPK inhibitor: 3.5%; TbPYK inhibitor: 1.6%; Giardia growth: inconclusive; Mammalian tox: inconclusive; Giardia FBPA inh-2: -18.6%; Rabbit FBPA inh: -17.9%; GAPDH counter: 8.4%

How did Cc1ccc(/C=C/c2onc(C)c2S(=O)(=O)N2CCC(C(=O)N3CCOc4ccc(C)cc43)CC2)cc1 do in these assays?
TbPYK inhibitor: 8.4%

How did Cc1ccc(Nc2c(-c3ccccn3)nc3ccc(Br)cn23)cc1 do in these assays?
TbPYK inhibitor: -0.7%

How did CCC(C)NCCOc1cc(C)cc(C)c1C (stereo unspecified) do in these assays?
Giardia FBPA inh-1: 15.8µM*; RE007 growth inh: -4.3%; LmPK inhibitor: -2.5%; TbPYK inhibitor: -1.9%; Giardia growth: 21.3%; Mammalian tox: 1.4%; Giardia FBPA inh-2: 4.5%; Rabbit FBPA inh: 2.7%; GAPDH counter: 7.9%

What do the screens show for `COC(=O)/C(=C/Nc1cccc2ccccc12)[N+](=O)[O-]`?
Giardia FBPA inh-1: inconclusive; RE007 growth inh: -1.3%; LmPK inhibitor: 26.7%; TbPYK inhibitor: -10.0%; Giardia growth: -18.9%[38.3 µM]; Mammalian tox: -14.7%; Giardia FBPA inh-2: inconclusive; Rabbit FBPA inh: inconclusive; GAPDH counter: inconclusive

How did CC(C)c1ccc(S(=O)(=O)N2CCN(CC(=O)c3ccc(O)c(O)c3)CC2)cc1 do in these assays?
Giardia FBPA inh-1: 12.6µM*; LmPK inhibitor: 5.2%; Giardia growth: 20.2%; Mammalian tox: inconclusive; Giardia FBPA inh-2: inconclusive; Rabbit FBPA inh: -27.7%; GAPDH counter: -1.9%

How did COc1cc(OC)cc(C(=O)NC(=S)Nc2nnn(C)n2)c1 do in these assays?
Giardia FBPA inh-1: 3.54µM*; RE007 growth inh: -5.9%; LmPK inhibitor: -8.6%; TbPYK inhibitor: -5.9%; Giardia growth: -17.9%[38.3 µM]; Mammalian tox: -4.6%; Giardia FBPA inh-2: 3.4%; Rabbit FBPA inh: 9.0%; GAPDH counter: 10.0%

What do the screens show for `O=P(O)(O)O[C@@H]1[C@H](O)[C@H](O)[C@@H](OP(=O)(O)O)[C@H](OP(=O)(O)O)[C@H]1O`?
Giardia FBPA inh-1: 11.1%

What do the screens show for `CC(C)N(CC#CCC(O)(c1ccccc1)c1ccccc1)CCO`?
Giardia FBPA inh-1: 15.8µM*; RE007 growth inh: -24.4%; LmPK inhibitor: -3.5%; TbPYK inhibitor: 2.4%; Giardia growth: -8.0%; Mammalian tox: 8.9%; Giardia FBPA inh-2: 3.4%; Rabbit FBPA inh: 19.2%; GAPDH counter: 2.8%

Results for COc1ccc(C2C(C#N)=C(N)N(c3cccnc3)C3=C2C(=O)CC(C)(C)C3)cc1OC (stereo unspecified) ?
Giardia FBPA inh-1: 14.1µM*; RE007 growth inh: inconclusive; LmPK inhibitor: 1.9%; TbPYK inhibitor: -14.1%; Giardia growth: 25.0%; Mammalian tox: 1.2%; Giardia FBPA inh-2: -4.1%; Rabbit FBPA inh: -6.7%; GAPDH counter: 8.4%

What do the screens show for `C[N+]1(CCF)[C@@H]2CC[C@@H]1CC(OC(=O)C(O)(c1ccccc1)c1ccccc1)C2` (stereo partly specified)?
TbPYK inhibitor: -4.9%

What do the screens show for `Cc1ccc(CSC2=NC(C)(C)Nc3ccccc32)c(C)c1`?
TbPYK inhibitor: 2.5%

What do the screens show for `O=C(O)c1cc(N=Nc2ccc(-c3ccc(N=Nc4ccc(O)c(C(=O)O)c4)cc3)cc2)ccc1O`?
Giardia FBPA inh-1: -1.6%

What do the screens show for `COC(=O)C/C=C1\c2ccccc2C(OC)C1C` (stereo unspecified)?
Giardia FBPA inh-1: -0.9%[12.9 µM]

What do the screens show for `CCC(C)c1ccccc1NC(=O)C(C)N(C)Cc1cccc(OC)c1` (stereo unspecified)?
Giardia FBPA inh-1: 19.9µM*; RE007 growth inh: 8.8%; LmPK inhibitor: 1.7%; TbPYK inhibitor: 1.8%; Giardia growth: inconclusive; Mammalian tox: 2.1%; Giardia FBPA inh-2: 1.9%; Rabbit FBPA inh: 0.0%; GAPDH counter: 4.9%
